Data: PubChem BioAssay AID651815 (National Center for Advancing Translational Sciences (NCATS), 2012)
The whole screen tested about 2,100 compounds, of which about 1,100 (52%) were called active. Roughly 29% stayed inconclusive and do not appear here. The set was probably picked from earlier hits. The list shows a part of the results. Values without a mark were called inactive. Calls follow the shape of the dose curve; as a rule, active = well fitted inhibition curve with a large enough effect; inconclusive = small, poorly fitted or top-dose-only effect; inactive = no such curve, though single readings can be large or run the other way.

What follows are compounds tested against DNA dC->dU-editing enzyme APOBEC-3F (Homo sapiens) (UniProt Q8IUX4) (assay: qHTS for inhibitors of Vif-A3F interactions: Cherry picks counterscreen). Settings: HeLa A3F-eYFP/Vif cells, eYFP fluorescence, 24 h; series mostly up to 46.1 µM; activity, negative = inhibitor: at the top concentration.
Source text: The recent discovery and characterization of host restriction factors, which provide a potent defense to invading retroviruses, has provided new targets for antiviral drug development. APOBEC3G (A3G) and APOBEC3F (A3F) are potent cytidine deaminases that block HIV-1 replication; HIV-1 expresses the Vif protein, which counteracts A3G and A3F by binding to them and inducing their proteasomal degradation. The Vif-A3G and Vif-A3F interactions provide two potential targets for development of small molecules which can interfere with the ability of Vif to degrade A3G or A3F. […] To identify inhibitors that can interfere with Vif mediated degradation of A3G and A3F, we have developed Hela cell lines that stably express A3G or A3F tagged with eYFP at the C-terminal end (A3G-eYFP or A3F-eYFP, respectively) and Vif. In the absence of an inhibitor, Vif induces degradation of A3G-eYFP and A3F-eYFP, and the cells are not fluorescent. In the presence of an inhibitor, it is expected that Vif will be unable to degrade A3G-eYFP and/or A3F-eYFP, resulting in an increase in yellow fluorescence. In this counterscreen assay, Vif A3F was screened against the cherry picks ordered from the MLSMR. NIH Chemical Genomics Center [NCGC] NIH Molecular Libraries Probe Centers Network [MLPCN] MLPCN Grant: MH093245 Assay Submitter (PI): Vinay Pathak, National Cancer Institute
A3F-Vif cells were harvested from T225 flask and resuspended in phenol free OPTI-MEM medium with 5% FBS. Then 5 uL of 140,000 cells/mL resuspended cells was dispensed into each well of low base Aurora COC 1,536-well plates (black walled, clear bottom) using a Multidrop Combi dispenser. After overnight culture at 37 deg C with 5% CO2, a total of 23 nL of compounds at 5 selected concentrations from the NPC or positive control (2 mM stock of MG132) in DMSO was transferred to each well of the assay plate using a pintool (Kalypsys, San Diego, CA), and the plates were further incubated at 37 deg C with 5% CO2 for 24 hours. After that, the plates were measured on Acumen Explorer (TTP Lab Tech). The fluorescence was detected by 488 nm/Ex and […].
% is scaled to controls: 0 for no effect and ±100 for the full control effect; potency is read from the fitted curve at half-maximal effect.
Also: nearly all actives have a fitted effect of over 65% in size.

Sequence of DNA dC->dU-editing enzyme APOBEC-3F (Homo sapiens) (Q8IUX4 whole entry, looked up): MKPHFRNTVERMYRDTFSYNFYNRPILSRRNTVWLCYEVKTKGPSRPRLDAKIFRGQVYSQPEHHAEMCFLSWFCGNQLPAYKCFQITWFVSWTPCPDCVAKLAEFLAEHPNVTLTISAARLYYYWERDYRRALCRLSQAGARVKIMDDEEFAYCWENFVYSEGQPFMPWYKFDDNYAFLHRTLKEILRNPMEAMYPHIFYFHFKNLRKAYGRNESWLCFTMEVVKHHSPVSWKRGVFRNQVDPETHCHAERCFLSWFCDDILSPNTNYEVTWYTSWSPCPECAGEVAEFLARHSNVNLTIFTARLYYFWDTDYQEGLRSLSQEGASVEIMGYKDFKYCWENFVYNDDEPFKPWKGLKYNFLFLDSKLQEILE

Compound	Potency	activity, negative = inhibitor
COc1cc2c(cc1OC)CN(C(=O)c1cc(=O)c3ccccc3o1)CC2	11.2 µM (active)	
Cc1cc(C)nc(-n2nc(C)cc2NC(=O)c2ccc(F)cc2F)n1		-4.7%
O=C(N/N=C/c1ccc(Cl)cc1)c1cc2c(s1)-c1ccccc1CC2	5.59 µM (active)	
CN(C)c1ccc(/C=C/c2ccnc3c(Cl)ccc(Cl)c23)cc1	5.17 µM (active)	
Cc1ccc(NC(=O)Cc2ccc(-n3cccc3)cc2)c(C)c1		7.57%
COc1ccccc1-c1cc(-c2ccccc2)nc(SC(C(N)=O)c2ccccc2)c1C#N (configuration not stated)	17.7 µM (active)	
O=C(NCc1ccc2c(c1)OCO2)c1cc([N+](=O)[O-])ccc1N1CCCCC1	1.58 µM (active)	
Cc1ccc(S(=O)(=O)N2CCCCC2CCNC(=O)C(=O)NCc2ccco2)cc1 (configuration not stated)	14 µM (active)	
COc1ccc(-c2cc(NC(C)=O)c3ncc(-c4cc(OC)c(OC)c(OC)c4)n3c2)cn1	7.04 µM (active)	
O=C(Cn1ncc(Cl)c(Cl)c1=O)Nc1ccc2c(c1)OCO2	15.8 µM (active)	
COC(=O)c1sc2nc(CSc3ccc(Br)cc3)[nH]c(=O)c2c1C		-15.7%
CCOC(=O)c1ccc(Nc2nc3ccccc3nc2NS(=O)(=O)c2ccc(Cl)cc2)cc1	14.6 µM (active)	
Nc1c(C(=O)Nc2ccc(F)cc2)sc2nc(-c3cccs3)cc(C(F)(F)F)c12	2.91 µM (active)	
CCOc1ccccc1C1CC(=O)NC2=C1C(=O)CCC2 (configuration not stated)	12.5 µM (active)	
CC(=O)c1cccc(-c2ccnc3c2CC(C(=O)NCC2CC2)O3)c1 (configuration not stated)	14 µM (active)	
CCCC1=Nc2cc(C(=O)NCc3ccco3)ccc2Sc2ccccc21	1.98 µM (active)	
Cc1ccnc(NC(=S)NC(=O)/C=C/c2ccco2)c1	11.2 µM (active)	
COc1ccc(-c2n[nH]c3c2CN(C(=O)c2ccc(OC)c(OC)c2)CC3)cc1	4.44 µM (active)	
CC[N+](C)(C(=O)O)/C(=C\c1ccccc1)c1ccnc2ccccc12 (configuration not stated)	18.4 µM (active)	
Cc1ccc(Cn2nnc3c(=O)n(CC(=O)NCc4ccccc4)cnc32)cc1	14 µM (active)	
COc1ccc(N=Cc2oc3ccc4ccccc4c3c2O)cc1	9.2 µM (active)	
Cc1cc(C)c[n+](-c2nc3ccccc3nc2[N-]S(=O)(=O)c2ccc(Br)s2)c1	9.2 µM (active)	
Nc1ccc2nc(-c3ccccc3)c(-c3ccccc3)nc2c1		-17.6% [at 36.9 µM]

Compound	Potency	activity, negative = inhibitor
O=C(NCc1cccnc1)c1cccc(NS(=O)(=O)c2ccc(Br)cc2)c1	6.27 µM (active)	
c1ccc2c(c1)nc(NCC1CCCO1)c1nnnn12 (configuration not stated)	18.4 µM (active)	
Oc1ccc(C2=NNC(=NCc3ccc4c(c3)OCO4)SC2)c(O)c1	4.98 µM (active)	
COc1ccc2nc(N3C(=O)/C(=C/c4ccccc4)NC3=S)sc2c1	13 µM (active)	
O=C(O)CSc1cc(NS(=O)(=O)c2cccc([N+](=O)[O-])c2)c2ccccc2c1O		-21% [at 36.9 µM]
O=[N+]([O-])c1ccc(N2CCN(Cc3ccccc3)CC2)c2c1no[n+]2[O-]	15.8 µM (active)	
N#C/C(=C\c1ccc(-c2ccc(C(=O)O)cc2)o1)c1nc2ccccc2[nH]1	2.59 µM (active)	
c1cncc(-c2nc(NCc3cccs3)c3ccccc3n2)c1		-5.28%
CCOc1ccc(C(=O)COC(=O)Cc2n[nH]c(=O)c3ccccc23)cc1	4.44 µM (active)	
C/C(CCc1ccc2c(c1)OCO2)=N\NC(=S)NC(C)C		12.8%
NNC(=O)c1cc2sccc2s1		-6.41% [at 36.9 µM]
N#Cc1c(-c2ccc(F)cc2)c(-c2ccc(F)cc2)nn(CCO)c1=O	4.44 µM (active)	
O=c1c(O)c(-c2cccs2)oc2ccccc12	2.59 µM (active)	
Fc1ccc(CNc2nc3ccccc3n3nnnc23)cc1	11.6 µM (active)	
O=Nc1ccc(O)c2ncccc12		-23.5% [at 36.9 µM]
O=C(/C=C/c1ccc(Cl)cc1)c1ccc([N+](=O)[O-])o1	9.94 µM (active)	
CCOC(=O)/C=c1/s/c(=C\c2c(OC)ccc3ccccc23)c(=O)n1CC(=O)NCC1CCCO1 (configuration not stated)	9.94 µM (active)	
CC(=O)c1c(C)[nH]c(C(=O)Nc2ccc(Cl)cc2F)c1C		-0.176%
CCOC(=O)c1c(CN(CC)CC)n(-c2ccccc2)c2ccc(O)cc12		-1.16% [at 36.9 µM]
CN(C)c1ccc(/C=C2\SC(N3CCCCC3)=NC2=O)cc1	23.1 µM (active)	
COc1cc(C2c3cc4c(cc3OC(C)(N3CCCC3)C2C)OCO4)cc(OC)c1OC (configuration not stated)	1.25 µM (active)	
CCOC(=O)c1ccc(NC(=S)Nc2cccc(C)n2)cc1		-17.8%
CC[n+]1ccccc1/C=C/c1ccc(N(C)C)cc1	23.1 µM (active)	

Compound	Potency	activity, negative = inhibitor
Cc1cc(N)cc(C)c1-c1c(Br)cc(N)cc1Br	12.5 µM (active)	
Cc1ccccc1OCCc1c(C)[nH]c(=S)[nH]c1=O	2.23 µM (active)	
Cc1nn(-c2ccc(F)cc2)c(Cl)c1/C=C1\C(=O)Nc2ccccc21	5.59 µM (active)	
S=C(NN=Cc1ccccn1)Nc1ccccn1		13.5%
COc1ccc(OC)c(NC(=O)c2cc(-c3cc(C)cc(C)c3O)n[nH]2)c1		-0.959%
Cc1ccccc1-n1c(/C=C/c2c(C)n(C)c3ccccc23)nc2ccccc2c1=O	18.4 µM (active)	
CCCCCCCNc1ccc(/C=C/c2ccnc3ccccc23)cc1	23.1 µM (active)	
O=C(N/N=C/c1ccc(-c2ccc([N+](=O)[O-])cc2)o1)[C@H]1C[C@@H]1c1ccccc1		-1.57%
Cc1cccc(Cn2c(=O)n(CCCC(=O)NCc3ccco3)c(=O)c3ccccc32)c1	8.86 µM (active)	
CSc1ccccc1NC(=O)COC(=O)/C=C/c1ccco1		4.47%
COc1cc(NC(=O)c2ccco2)c(C(=O)OCC(=O)c2c[nH]c3ccccc23)cc1OC		-10.7% [at 36.9 µM]
COc1ccc(S(=O)(=O)NN(C)c2nc(C(F)(F)F)nc3ccccc23)cc1	11.2 µM (active)	
CCCCN(CCCC)S(=O)(=O)c1ccc(C(=O)Nc2sc3c(c2C(N)=O)CCN(CC)C3)cc1	25.9 µM (active)	
O=S(=O)([N-]c1nc2ccccc2nc1-[n+]1ccc(-c2ccncc2)cc1)c1ccccc1	18.4 µM (active)	
Cc1cc(C)nc(NC(=S)Nc2cccc(Cl)c2Cl)c1		-15.2%
Cc1ccc(S(=O)(=O)Nc2nc3ccccc3nc2Nc2cccc(S(=O)(=O)N3CCCC3)c2)cc1	3.26 µM (active)	
Cc1ccc(-c2ccc(/C=N/NC(N)=S)o2)cc1		-1.63%
CCOC(=O)Cc1csc(NC(=O)c2sc3nc4c(C)cc(C)cc4cc3c2N)n1	16.4 µM (active)	
COc1ccc2oc(-c3ccccc3[N+](=O)[O-])cc(=O)c2c1	6.27 µM (active)	
CC(=O)c1cccc(NC(=O)C2CCCN(S(=O)(=O)c3cccc4nonc34)C2)c1 (configuration not stated)		0.106%
CCOc1ccccc1C(=O)Nc1c(C(=O)Nc2ccc(F)cc2)oc2ccccc12	0.92 µM (active)	
Cc1ccc(S(=O)c2ccc([N+](=O)[O-])c3nonc23)cc1 (configuration not stated)		14.9%
Cc1ccc2nc(/C(C#N)=C\c3ccc(OC(=O)c4cccs4)cc3)[nH]c2c1	8.86 µM (active)	

Compound	Potency	activity, negative = inhibitor
N#CC1=C(S)N(c2ccc(F)cc2)C2(CCCCC2)NC1=O		16.2%
O=C(Oc1ccc(Cl)c2cccnc12)c1ccco1		-0.697% [at 36.9 µM]
O=S(=O)(Nc1nc2n(n1)C(c1ccccc1)C=C(c1ccc(Cl)cc1)N2)c1ccccc1 (configuration not stated)		-20.2%
CN1C(=O)/C(=C\c2ccc(N(C)C)cc2)OC1=S	1.98 µM (active)	
Cn1c(=O)[nH]c(=O)c2c1nc(Br)n2Cc1cccc(Br)c1	9.94 µM (active)	
C[n+]1ccc(/C=C/c2c[nH]c3ccccc23)cc1	6.51 µM (active)	
COc1ccc2oc(=N)c(C(=O)Nc3ccc(F)cc3)cc2c1	7.31 µM (active)	
CCCN1CCc2c(sc(NC(=O)c3ccc(S(=O)(=O)N(C)c4ccccc4)cc3)c2C(=O)NC)C1	18.4 µM (active)	
Cc1ccc2nc(NS(=O)(=O)c3ccc(Cl)cc3)c(Nc3ccc(C(=O)O)cc3)nc2c1	14.6 µM (active)	
CCOC(=O)c1ccc(NC(=S)NC(=O)C2CCCC2)cc1		-5.14%
COc1cc(C2Nc3ccc4ncccc4c3C3=C2C(=O)CCC3)ccc1O (configuration not stated)	7.04 µM (active)	
COc1ccccc1-c1nnc2sc(-c3cc4ccccc4o3)nn12	5.59 µM (active)	
COc1ccc(N=Cc2c(O)c3ccccc3n2C(C)=O)cc1	16.4 µM (active)	
O=C(NCc1ccco1)C1Cc2c(-c3cccc(F)c3)ccnc2O1 (configuration not stated)	2.8 µM (active)	
COc1cccc(N2CC(O)=C(c3nc4ccccc4s3)C2=N)c1	7.9 µM (active)	
COc1ccc(NC(=O)c2sc3nc(-c4ccc(OC)cc4)cc(C(F)(F)F)c3c2N)cc1	7.31 µM (active)	
COc1ccc(-c2cc(NC=O)c3ncc(-c4ccc(OC)c(OC)c4)n3c2)cc1OC	4.44 µM (active)	
Cc1cc(N/N=C/c2ccc(O)cc2O)nc(-n2nc(C)cc2C)n1		1.63% [at 36.9 µM]
CCN1CCc2c(sc(NC(=O)c3ccc(S(=O)(=O)N(CC)c4ccccc4)cc3)c2C(N)=O)C1	12.5 µM (active)	
CC(=O)c1cccc(-c2ccnc3c2CC(C(=O)NCc2ccco2)O3)c1 (configuration not stated)	1.98 µM (active)	
CN(C)c1ccc(/C=C(/C(=O)c2ccc(Cl)cc2Cl)n2cncn2)cc1	14 µM (active)	
COc1ccccc1-c1cc(NC=O)c2ncc(-c3ccc(S(C)(=O)=O)cc3)n2c1	5.59 µM (active)	
CC(Nc1oc(-c2ccc(COc3ccccc3)o2)nc1C#N)c1ccccc1 (configuration not stated)		-27.6%
